Measured values: PubChem BioAssay (Tox21)
Records with an inconclusive call do not appear. Entries that show only a call come without a potency. A number with no mark means an inactive call. Activity calls are given as the source filed them. Calls come from the whole dose curve; as a rule, active = well fitted cell-killing curve with a large enough effect in the repeat runs; inconclusive = weak or mixed curves, or effect the other way; inactive = flat fitted curve, though single readings scatter.

Assay: Nuclear factor erythroid 2-related factor 2/antioxidant responsive element (Nrf2/ARE) small molecule agonists: qHTS cell viability counter screen in human keratinocytes (AID 1919968); note: nearly all actives have a fitted effect of over 55% in size
Conditions: KeratinoSens HaCaT ARE cells viability, CellTiter-Fluor, 24 h; series mostly up to 92.4 µM
Excerpt: U.S. Tox21 Program National Center for Advancing Translational Sciences [NCATS] Division of Preclinical Innovation [DPI] U.S. Environmental Protection Agency [EPA] National Institutes of Environmental Health Sciences [NIEHS] National Toxicology Program [NTP] U.S. Food and Drug Administration [FDA] Tox21 Assay Overview: Oxidative stress has been implicated in the pathogenesis of a variety of diseases ranging from cancer to neurodegeneration. The antioxidant response element (ARE) signaling pathway plays an important role in the amelioration of oxidative stress. The KeratinoSens (Givaudan, Switzerland) is an in vitro test method which quantifies luciferase induction as a measure of activation of Keap1-Nrf2-antioxidationt/electrophile response element (ARE) dependant pathway in HaCaT human keratinocytes stably transfected with a selectable plasmid. The KeratinoSens assay is a cell-based assay with a reporter cell line to detect potential skin sensitizers by their ability to induce the Nrf2/ARE-response. The activation of the report gene under culture conditions can be detected by ONE-Glo Luciferase Assay System (Promega, Madison, WI). This cell line has been used to screen the Tox21 10K compound library to identify agonists that induce oxidative stress. The cytotoxicity of the Tox21 compound library against the KS-ARE cell line was tested in parallel by measuring the cell viability using CellTiter- Fluor assay system (Promega, Madison, WI) in the same wells.
Tox21 Assay Protocol Summary: HaCaT derived cell line KeratinoSens were dispensed at 1,500 cells/5uL/well in 1536-well white wall/solid bottom plates using a Multidrop Combi (ThermoFisher Scientific, Waltham, MA) dispenser. After the assay plates were incubated at 37 C/5% CO2 for 5 h, 23 nL of compounds dissolved in DMSO, positive controls or DMSO only was transferred to the assay plate by a pintool workstation (Kalypsys, San Diego, CA). The plates were incubated at 37 C/5% CO2 for 23 h, followed by addition of 1uL/well of CellTiter-Fluor reagent into the assay plates using a Flying Reagent Dispenser (Aurora Discovery, San Diego, CA) for cell viability readout that measures cytotoxicity. After 1 h incubation at 37 C/5% CO2 the fluorescence intensity was measured using a ViewLux (PerkinElmer, Shelton, CT) plate reader.
Potency is the fitted concentration of half-maximal effect.

Structure (SMILES)	Potency	activity change, negative = cytotoxicity
COc1cc(/C=C/c2ccccc2)oc(=O)c1	inactive	–
CC[C@H]1O[C@]2(CC[C@@H]1C)C[C@@H]1C[C@@H](C/C=C(\C)C[C@@H](C)/C=C/C=C3\CO[C@@H]4[C@H](O)C(C)=C[C@@H](C(=O)O1)[C@]34O)O2	15.2 µM (active)	–
O=C(O)c1ccccc1Nc1cc(Cl)ccc1C(=O)O	–	0.544% [at 19 µM]
O=S(=O)(O)c1cc(O)c2ccc(Nc3ccccc3)cc2c1	inactive	–
Cc1cccc(N(C)C(=S)Oc2ccc3c(c2)C2CCC3C2)c1 (stereo not given)	inactive	–
Nc1c[n+](N2CCOCC2)no1	inactive	–
CN(C)c1ccc(C=O)cc1	inactive	–
CC(C)NCC(O)c1cc(O)cc(O)c1 (stereo not given)	inactive	–
Cc1ccc(NC(=O)c2ccc(CN3CCN(C)CC3)cc2)cc1Nc1nccc(-c2cccnc2)n1	inactive	–
N#CCCNCCC#N	inactive	–
C(=C\c1ccccc1)/CN1CCN(C(c2ccccc2)c2ccccc2)CC1	13.3 µM (active)	–
CCCCCOC(=O)Nc1nc(=O)n([C@@H]2O[C@H](C)[C@@H](O)[C@H]2O)cc1F	inactive	–
CC(C)(CO)C(O)C(=O)NCCCO (stereo not given)	inactive	–
CC(C)COC(=O)/C=C/c1ccccc1	inactive	–
CC(=O)Nc1ccc(OC(=O)c2ccccc2OC(C)=O)cc1	inactive	–
CN(C)C(=O)NC1(c2ccccc2)CCN(CC[C@@]2(c3ccc(F)c(F)c3)CN(C(=O)c3ccccc3)CCO2)CC1	inactive	–
CCCCCCCCCCCCCBr	inactive	–
CC[N+](CC)(CC(=O)Nc1c(C)cccc1C)Cc1ccccc1 (tested in a mixture with another compound)	inactive	–
CCN(CC)CCNC(=O)COc1ccc(OC)cc1	inactive	–
CCCCC(CC)COC(=O)c1ccccc1 (stereo not given)	inactive	–

Structure (SMILES)	Potency	activity change, negative = cytotoxicity
CC(=O)[O][Al]	inactive	–
CCN[C@H]1C[C@H](C)S(=O)(=O)c2sc(S(N)(=O)=O)cc21	inactive	–
C1COCO1	inactive	–
Cc1nn(C)c(Oc2ccccc2)c1/C=N/OCc1ccc(C(=O)OC(C)(C)C)cc1	inactive	–
Cc1nc([N+](=O)[O-])cn1-c1ccc([N+](=O)[O-])cc1	inactive	–
CCCCCCC[N+](CC)(CC)CCCCc1ccc(Cl)cc1	inactive	–
CC(C)c1cccc(C(C)C)c1N1C(=O)c2ccc(O)cc2C1=O	inactive	–
CC(C)C1CCC(C(=O)N[C@H](Cc2ccccc2)C(=O)O)CC1 (stereo not given in full)	inactive	–
Cc1c(O)cccc1O	inactive	–
CC(C)CCCC(C)CC=O (stereo not given)	inactive	–
c1cc2ccc3ccc4ccc5cccc6c(c1)c2c3c4c56	–	3.98% [at 3.27 µM]
CCCCCCCCn1sc(Cl)c(Cl)c1=O	13.7 µM (active)	–
CC(=O)NC1(c2cccc(F)c2)CCN(CC[C@@]2(c3ccc(Cl)c(Cl)c3)CN(c3ccccc3)C(=O)CO2)CC1	48.7 µM (active)	–
CC1(C)[C@@H](OC(=O)CCC(=O)O)CC[C@]2(C)[C@H]3C(=O)C=C4[C@@H]5C[C@@](C)(C(=O)O)CC[C@]5(C)CC[C@@]4(C)[C@]3(C)CC[C@@H]12	inactive	–
Nc1nc(F)nc2c1ncn2[C@@H]1O[C@H](CO)[C@@H](O)[C@@H]1O	inactive	–
C=CC(C)(CCC=C(C)C)OC(=O)CC(C)C (stereo not given)	inactive	–
CN(c1nccc(=O)[nH]1)C1CCN(c2nc3ccccc3n2Cc2ccc(F)cc2)CC1	inactive	–
CN(Cc1ccc(C(C)(C)C)cc1)Cc1cccc2ccccc12	11.9 µM (active)	–
CC(C(O)c1ccccc1)N(C)CCOC(c1ccccc1)c1ccccc1 (stereo not given)	18.8 µM (active)	–
O=[N+]([O-])c1cccc(Cl)c1Cl	inactive	–
